Assay outcomes: PubChem, The Scripps Research Institute Molecular Screening Center
This excerpt belongs to a sample that is enriched for hits.
TTR transcr act: increases transthyretin transcription; SH-SY5Y TTR promoter Gaussia luciferase, luminescence; 100% = recombinant luciferase protein wells; activation, % at 16.7 µM; 1.3% of 92,000 active; AID 1117267;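 active = activation above the mean of all tested compounds plus 3 SD, cut at about 9.5% in these data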;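 note: cells exposed to compounds for one day before reading; 0% = median of all test compound wells on the plate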
HuH7 TTR inh: counter-screen for TTR activators: TTR transcription inhibitors in HuH7 cells; shares compounds with TTR transcr act; HuH7 TTR promoter-Gaussia luciferase reporter, luminescence; inhibition, % at 16.7 µM; 4% of 1,100 active; AID 1117279;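 active = average inhibition above the solvent-only control wells' mean plus 3 SD, cut at about 15% in these data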;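 note: 0% = cells with DMSO only and 100% = cells with inhibitor control FD; inhibitors lower well luminescence so higher value means more inhibition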
TTR up confirm: confirmation of human transthyretin transcription activators; activation, % at 16.7 µM; SHSY5Y TTR promoter Gaussia luciferase, luminescence; 100% = purified Lucia enzyme wells, no cells; shares compounds with TTR transcr act; 1,100 tested, under 10 active;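 active = mean activation above a set limit taken from the earlier primary screen, cut at about 11% in these data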;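 note: 0% = DMSO-treated cells and 100% = recombinant Lucia luciferase without cells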
An asterisk follows results filed as active.

SMILES | TTR transcr act | others
O=C(Cc1cccs1)N/N=C/c1ccccn1 | 15.3* | HuH7 TTR inh=-10.5;TTR up confirm=-0.5
COc1ccc(C(=O)NCCCc2ccccc2)cc1 | -0.8
Cc1ccc(C(=O)Nc2c[nH]c(=O)[nH]c2=O)cc1 | 3.4
COC(=O)[C@@]12CCCCC=C1N(CCc1ccc(Cl)cc1)C(=O)[C@H]2CC(=O)NCc1ccc(C)o1 | 0.3
CCN1C(=O)[C@H]2[C@@H](c3ccc(OC)cc3)N3C(=O)CN(Cc4ccccc4)C(=O)[C@@]3(Cc3ccccc3)[C@H]2C1=O | 5.4
COc1ccc(S(=O)(=O)N2CCCOC2CNC(=O)C(=O)NCc2ccccn2)cc1 (stereo not drawn) | 24.1* | HuH7 TTR inh=-10.0;TTR up confirm=-0.7
C[C@H]1C2CC(OC(=O)Nc3ccc(C(F)(F)F)cc3)C(C2)[C@H]2CCCCN21 (stereo partly drawn) | 1.3
Cc1ccc(C(=O)OCC(=O)NCc2ccc(F)cc2)o1 | 5.3
CC1CCCN(c2cccc3c2S(=O)(=O)N([C@H](C)c2ccccc2)C[C@@H](COCc2ccccc2)O3)C1 (stereo partly drawn) | -3.0
Cc1ccccc1CN1CCCCC(NC(=O)C2CCCC2)C1=O (stereo not drawn) | 0.4
C[C@H]1CN([C@@H](C)CO)S(=O)(=O)c2ccc(-c3cncnc3)cc2O[C@H]1CN(C)C(=O)NC1CCCC1 | -0.5
C[C@@H]1CCCN1c1cccc2c1S(=O)(=O)N(C1CC1)CCCO2 | 1.1
COC(=O)Cn1c(=NC(=O)c2ccc(OC)c(OC)c2)sc2cc(OC)ccc21 | 11.6* | HuH7 TTR inh=-1.8;TTR up confirm=-0.5
Cc1ccc(NC(=O)CSCC(=O)N(C)CC(=O)Nc2cccc(F)c2)cc1 | -0.5
COc1cc(NC(=S)N(C)C)c(OC)cc1Cl | 3.4
Cc1ccc(-c2c(NC(=O)Nc3ccccc3)nc3ncccn23)cc1 | -0.3
CCC[C@H]1[C@@H](N(C)Cc2cccs2)CC[C@@]23CCCN2C(=O)CCC[C@@H]13 | 0.0
Cc1ccc2nc(/C(C#N)=C\c3ccc(Oc4ccc([N+](=O)[O-])cn4)cc3)[nH]c2c1 | -1.1
C[C@H](CO)N1C[C@H](C)[C@@H](CN(C)S(=O)(=O)c2ccc3ccccc3c2)OCc2cn(nn2)CCCC1=O | 0.3
Cc1c(CC(C)C)nc(N)c(C#N)c1-c1ccccc1 | 0.4
CN1C(=O)C(=O)N2C(=C[C@]3(c4c[nH]c5ccccc45)c4ccccc4N[C@H]23)C1=O | 0.9
Cc1ccc(Sc2nnc(-c3ccccc3)cc2C#N)cc1 | 4.2
Nc1nc(Nc2ccccc2)nc(N2CCOCC2)c1[N+](=O)[O-] | 1.4
CCCNC(=O)N(C)C[C@@H]1Oc2cc(Br)ccc2S(=O)(=O)N([C@@H](C)CO)C[C@H]1C | 3.1
COc1ccc(CSc2nncn2C)cc1F | -1.8
SMILES | TTR transcr act | others
O[C@H]1C[C@H](c2ccccc2)N(CC2CCCCC2)C[C@@H]1n1cc(-c2ccc(F)cc2)nn1 | 1.9
CCCCNC(=O)C[C@H]1C(=O)N(Cc2ccc(OC)cc2)C2=CCCCC[C@@]21C(=O)OC | -1.4
CNC12CCc3cc(OC)c(OC)c(c31)-c1cc3c(cc1C2)OCO3 (stereo not drawn) | -0.2
CC(=O)OC(Cn1nc(C)cc1C)c1ccccc1 (stereo not drawn) | 10.1* | HuH7 TTR inh=-8.9;TTR up confirm=-0.4
COC(=O)[C@]12C[C@H](CC(=O)N3CCCCC3)C(=O)N(Cc3ccc(Cl)cc3Cl)C1=C[C@H](C(C)C)O[C@@H]2C1CC1 | 0.0
CSc1ccccc1NC(=O)CN(C)CC(=O)Nc1ccc(Cl)cc1F | -0.6
CCOC(=O)Cn1c(=O)oc2cc(S(=O)(=O)NC(C)(C)CC)ccc21 | 0.3
CCOC(=O)[C@@]12CCC3=C1N(CCC3)C(=O)[C@H](CC(=O)NCCc1ccccc1OC)C2 | -1.2
CC(=O)c1ccc(OCCCC(=O)N2CCN(S(=O)(=O)c3cccs3)CC2)cc1 | -1.1
CC(=O)Nc1nnc(SCC(=O)N2CCc3ccccc32)s1 | 1.5
COc1ccccc1N1CCN(C(=O)CSc2nnc(NC(=O)C(C)C)s2)CC1 | 13.0* | HuH7 TTR inh=-28.2;TTR up confirm=-0.3
CCN1C(=O)[C@H]2[C@@H](c3ccc(SC4CCCCC4)cc3)N3CCCC[C@@]3(C(=O)OC)[C@H]2C1=O | 2.6
CCC1CCCCN1C(=O)n1ncc(C(O)(c2ccccc2)c2ccccc2)n1 (stereo not drawn) | -0.1
O=C1OCc2ccc(NC(=O)C3CC3)cc21 | 20.9* | HuH7 TTR inh=-5.8;TTR up confirm=-0.1
COC(=O)[C@]12C[C@H](CC(=O)NCc3cccs3)C(=O)N(Cc3cccc4ccccc34)C1=C[C@H](C1CCCC1)O[C@@H]2C | -0.4
CCc1cccc(NS(=O)(=O)c2ccc3c(c2)NC(=O)CC(=O)N3)c1 | 0.2
COc1cc(/C=C/C(=O)O)cc(S(=O)(=O)NCC2CCCO2)c1OC (stereo not drawn) | 21.6* | HuH7 TTR inh=-0.1;TTR up confirm=-0.6
Cc1ccc(F)cc1CNC(=O)C1CCC(=O)N(CCc2ccccc2)C1 (stereo not drawn) | -0.1
C[C@H](CO)N1C[C@H](C)[C@@H](CN(C)C(=O)c2ccc(F)cc2)Oc2cc(Br)ccc2S1(=O)=O | 0.6
CC(Oc1ccccc1)C(=O)N1CCCc2ccccc21 (stereo not drawn) | 10.2* | HuH7 TTR inh=-16.2;TTR up confirm=0.7
CC(C)[C@@H]1NC(=O)[C@@H]2CSCCS(=O)(=O)N2C1=O | 5.0
Cc1ccc(SCc2nc(N)nc(Nc3ccccc3C)n2)cc1C | 6.1
CN(CCc1ccccc1)C(=O)c1cccc(NC(=O)Cc2cccc(NC(=O)C3CCN(C(=O)C4CC4)CC3)c2)c1 | 0.1
Cc1c(C2(O)CCCCC2)[nH]c2cc(C(F)(F)F)ccc12 | -8.4
NC(=O)C1CCN(c2ccnc(Cl)n2)CC1 | 1.5
SMILES | TTR transcr act | others
O=C(NCCCc1ccccc1)[C@H](Cc1c[nH]c2ccccc12)NC1(C(=O)NCCc2c[nH]c3ccccc23)CCOCC1 | -1.6
COC[C@@H]1CCCN1c1cccc2c1S(=O)(=O)N(C1CC1)CCCO2 | -0.9
Cc1ccc(NC(=O)c2cccc(NC(=O)CC3SC(N4CCCCC4)=NC3=O)c2)nc1 (stereo not drawn) | 9.8* | HuH7 TTR inh=-5.5;TTR up confirm=-0.1
O=[N+]([O-])c1cc(Cl)ccc1-c1nc(-c2ccncc2)no1 | 10.3* | HuH7 TTR inh=-3.3;TTR up confirm=0.1
COc1ccc2c(c1)sc(=N)n2CC(=O)Nc1cc(C)cc(C)c1 | 0.8
Cc1cc(C)n(CC2CC(=O)N(c3ccc(Cl)c(Cl)c3)C2=O)n1 (stereo not drawn) | 11.9* | HuH7 TTR inh=-11.3;TTR up confirm=0.2
Cc1ccccc1Nc1nc(N)nc(CSc2nnc(C)n2C)n1 | 2.2
CNc1ccccc1/C(O)=C(\C#N)C(=O)NCc1cccs1 | -1.6
Fc1ccc(NC2CCC23CCC(c2ccccc2)CC3)cc1C(F)(F)F (stereo not drawn) | 0.1
CC(C)Cn1c(SC(C)C(=O)Nc2ccc(N3CCOCC3)cc2)nc2ccccc21 (stereo not drawn) | -1.6
O=C(OCC#CCSc1nnc(-c2cccc3ccccc23)o1)c1sccc1Cl | 0.2
